Results from PubChem BioAssay (Tox21).
Values without a mark were called inactive. Inconclusive results are not listed. Entries that show only a call come without a potency. The source made the active and inactive calls. Unless noted, the call rests on the fitted dose curve.

Columns and labels:
[1] = molecular target: Gonadotropin-releasing hormone receptor (Homo sapiens) (UniProt P30968); experiment: Human gonadotropin-releasing hormone receptor (GnRHR) small molecule agonists, calcium flux assay in GnRHR-HEK293 cells (AID 1920063); further: nearly all actives have a fitted effect of over 35% in size
Sequence of Gonadotropin-releasing hormone receptor (Homo sapiens) (P30968 whole entry, looked up): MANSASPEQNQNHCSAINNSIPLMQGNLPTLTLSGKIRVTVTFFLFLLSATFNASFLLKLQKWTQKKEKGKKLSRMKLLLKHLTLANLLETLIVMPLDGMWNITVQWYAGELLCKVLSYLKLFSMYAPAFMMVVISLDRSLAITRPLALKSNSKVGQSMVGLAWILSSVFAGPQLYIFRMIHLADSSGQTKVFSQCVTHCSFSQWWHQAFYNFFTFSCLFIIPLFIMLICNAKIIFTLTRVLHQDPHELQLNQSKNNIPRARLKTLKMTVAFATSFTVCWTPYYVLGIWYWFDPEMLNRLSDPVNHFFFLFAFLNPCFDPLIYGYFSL
In short: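 Calcium flux, agonist mode, human GnRHR stably integrated in HEK293; dye 1 h at 37 C before compound; Ex/Em=480/540 kinetic read, 3 min; 15 concentrations, triplicate.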

[2] = molecular target: KiSS-1 receptor (Homo sapiens) (UniProt Q969F8); experiment: Human kisspeptin (KISS1R) small molecule agonists, calcium flux assay in KISS1R-HEK293 cells (AID 1920064; active means well fitted curve in the direction sought with a large enough effect in the repeat runs; an effect the other way counts as inactive or inconclusive)
Sequence of KiSS-1 receptor (Homo sapiens) (Q969F8 whole entry, looked up): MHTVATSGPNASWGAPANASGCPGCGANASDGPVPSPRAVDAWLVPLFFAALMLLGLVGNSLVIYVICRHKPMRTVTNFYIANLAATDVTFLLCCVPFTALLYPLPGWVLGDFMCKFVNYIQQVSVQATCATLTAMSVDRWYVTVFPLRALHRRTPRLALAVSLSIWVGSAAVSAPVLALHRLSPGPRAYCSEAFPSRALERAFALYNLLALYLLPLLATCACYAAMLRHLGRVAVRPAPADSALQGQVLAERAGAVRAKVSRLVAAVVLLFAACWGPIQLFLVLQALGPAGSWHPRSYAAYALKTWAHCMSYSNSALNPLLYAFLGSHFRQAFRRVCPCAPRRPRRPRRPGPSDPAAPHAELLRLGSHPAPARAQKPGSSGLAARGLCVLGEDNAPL
In short: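 Triplicate 15-concentration series were applied to dye-loaded human KISS1R HEK293 cells, and agonist-evoked calcium fluorescence was captured for 3 min.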

[3] = G protein-coupled receptor (GPCR) small molecule agonists, calcium flux assay: HEK293 wild type cell line counter screen (AID 1920065)
In short: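 Non-specific calcium responders were flagged by adding DMSO-dissolved compounds to dye-loaded cells and reading 480/540 nm fluorescence each second for 3 min; ATP served as positive control.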

[4] = p53 small molecule agonists, cell-based qHTS assay with human liver microsomes (AID 1963577);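 further: p53 response element beta-lactamase reporter cells with liver microsomes plus NADPH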
In short: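 Metabolically competent format: test substances, human liver microsomes and NADPH (both 0.5 mg/mL final) incubated with p53RE-bla cells 16 h at 37 C. Beta-lactamase reporter signal then quantified by fluorescence.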

[5] = p53 small molecule agonists, cell-based qHTS assay with rat liver microsomes (AID 1963578)
In short: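 Each plate received p53RE-bla cells, then compound, then rat liver microsomes and NADPH (both 0.5 mg/mL final). Plates were held 16 h at 37 C, and beta-lactamase activity was detected with LiveBLAzer over 2 h.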

[6] = p53 small molecule agonists, cell-based qHTS assay with human liver microsomes: qHTS cell viability counter screen (AID 1963579); further: nearly all actives have a fitted effect of over 45% in size
In short: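 Tox21 library compounds, delivered from DMSO stocks, were tested on p53RE-bla cells together with 0.5 mg/mL human liver microsomes and 0.5 mg/mL NADPH (final) over 16 h at 37 C; CellTiter-Glo luminescence served as the cytotoxicity measure.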

[7] = p53 small molecule agonists, cell-based qHTS assay with rat liver microsomes: qHTS cell viability counter screen (AID 1963580); further: nearly all actives have a fitted effect of over 45% in size
In short: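 After the beta-lactamase ratio was read, CellTiter-Glo was added to the same wells and luminescence measured at 30 min; cells had been treated 16 h at 37 C with compounds, rat liver microsomes and NADPH (0.5 mg/mL final each).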

[8] = p53 small molecule agonists, cell-based qHTS assay: qHTS cell viability counter screen (AID 1963581); further: nearly all actives have a fitted effect of over 45% in size
In short: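 Multiplexed with the reporter read, a CellTiter-Glo step (30 min, room temperature) gauges ATP-based viability of HCT-116 p53RE-bla cells after 16 h compound incubation at 37 C.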

[9] = p53 small molecule agonists, cell-based qHTS assay (AID 1963582; active means well fitted activation curve with a large enough effect in the signal ratio in the repeat runs, not every such curve was filed as active; the % refers to the signal ratio)
In short: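 Beta-lactamase reporter cells (p53RE-bla) treated with compounds for 16 h at 37 C; FRET substrate, 2 h, room temperature; fluorescence intensity.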

[10] = molecular target: 5-hydroxytryptamine receptor 2A (Homo sapiens) (UniProt P28223); experiment: 5-hydroxytryptamine receptor 2A (HTR2A) small molecule antagonists, cell-based qHTS assay (AID 1963586); further: nearly all actives have a fitted effect of over 45% in size; further: potency means the concentration at half of the fitted maximal effect
Sequence of 5-hydroxytryptamine receptor 2A (Homo sapiens) (P28223 whole entry, looked up): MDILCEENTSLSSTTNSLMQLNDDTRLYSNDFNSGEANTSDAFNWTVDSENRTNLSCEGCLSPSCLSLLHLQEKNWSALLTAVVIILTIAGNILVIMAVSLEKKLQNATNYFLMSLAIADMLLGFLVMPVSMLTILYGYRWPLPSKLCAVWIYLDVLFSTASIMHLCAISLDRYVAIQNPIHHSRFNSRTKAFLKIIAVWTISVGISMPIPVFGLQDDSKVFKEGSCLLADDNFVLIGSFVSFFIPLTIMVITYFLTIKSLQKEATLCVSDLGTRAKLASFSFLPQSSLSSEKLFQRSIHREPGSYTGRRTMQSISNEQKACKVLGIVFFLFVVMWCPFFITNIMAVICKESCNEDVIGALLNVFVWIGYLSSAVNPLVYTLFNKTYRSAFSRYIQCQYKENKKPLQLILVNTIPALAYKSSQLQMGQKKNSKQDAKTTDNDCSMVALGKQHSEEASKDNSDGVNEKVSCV
In short: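 CHO cells stably expressing human HTR2A were plated for 18 h at 37 C, then loaded with calcium dye for 1 h. Compounds were preincubated 5 min at room temperature before DOI (4 nM solution) was added. Kinetic fluorescence was read for 3 min.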

[11] = molecular target: Muscarinic acetylcholine receptor M1 (Homo sapiens) (UniProt P11229); experiment: Cholinergic receptor muscarinic 1 (CHRM1) small molecule antagonists, cell-based qHTS assay (AID 1963588); further: nearly all actives have a fitted effect of over 40% in size
Sequence of Muscarinic acetylcholine receptor M1 (Homo sapiens) (P11229 whole entry, looked up): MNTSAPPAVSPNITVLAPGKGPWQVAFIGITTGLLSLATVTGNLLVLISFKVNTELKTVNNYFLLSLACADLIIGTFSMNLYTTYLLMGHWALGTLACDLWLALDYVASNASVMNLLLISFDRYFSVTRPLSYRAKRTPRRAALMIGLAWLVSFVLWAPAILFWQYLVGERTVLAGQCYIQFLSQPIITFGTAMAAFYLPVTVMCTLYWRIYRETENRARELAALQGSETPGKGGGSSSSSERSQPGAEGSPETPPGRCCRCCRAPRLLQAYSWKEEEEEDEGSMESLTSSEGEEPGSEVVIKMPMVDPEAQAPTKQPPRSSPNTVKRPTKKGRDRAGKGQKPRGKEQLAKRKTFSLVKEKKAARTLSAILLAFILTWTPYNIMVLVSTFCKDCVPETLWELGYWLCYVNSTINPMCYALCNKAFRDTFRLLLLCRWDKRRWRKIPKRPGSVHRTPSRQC
In short: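 Compounds were tested at 15 concentrations in three independent runs. Dye-loaded CHRM1-CHO cells were exposed 5 min at room temperature before stimulation by acetylcholine added at 50nM. Intracellular calcium was read kinetically on FDSS for 3 min.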

[12] = molecular target: Muscarinic acetylcholine receptor M1 (Homo sapiens) (UniProt P11229); experiment: Cholinergic receptor muscarinic 1 (CHRM1) small molecule agonists, cell-based qHTS assay (AID 1963589); further: nearly all actives have a fitted effect of over 35% in size
In short: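 qHTS, 15-point titration, 3 independent runs: compounds pin-transferred onto dye-loaded CHRM1-CHO cells (human M1), calcium fluorescence followed every second to detect agonism.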

[13] = cAMP Responsive Elements (CRE) small molecule agonists, cell-based qHTS assay (AID 1963590)
In short: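 Quantitative HTS for CRE agonists: HEK 293T CRE-bla cells, overnight plating, 3 h compound incubation at 37 C/5% CO2, then 2 h room-temperature LiveBLAzer B/G FRET substrate loading.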

[14] = cAMP Responsive Elements (CRE) small molecule antagonists, cell-based qHTS assay (AID 1963591; active means well fitted inhibition curve with a large enough effect in the signal ratio in the repeat runs, not every such curve was filed as active; the % refers to the signal ratio)
In short: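 Fluorescence intensity from cleaved LiveBLAzer B/G substrate (2 h, room temperature) quantified CRE-bla activity in HEK 293T cells exposed 3 h to compound with 0.25 uM final NKH477.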

[15] = molecular target: Beta-2 adrenergic receptor (Homo sapiens) (UniProt P07550); experiment: Adrenergic beta2 receptor (ADRB2) small molecule antagonists, cell-based qHTS assay (AID 1963592); further: series mostly up to about 92 µM; nearly all actives have a fitted effect of over 50% in size
Sequence of Beta-2 adrenergic receptor (Homo sapiens) (P07550 whole entry, looked up): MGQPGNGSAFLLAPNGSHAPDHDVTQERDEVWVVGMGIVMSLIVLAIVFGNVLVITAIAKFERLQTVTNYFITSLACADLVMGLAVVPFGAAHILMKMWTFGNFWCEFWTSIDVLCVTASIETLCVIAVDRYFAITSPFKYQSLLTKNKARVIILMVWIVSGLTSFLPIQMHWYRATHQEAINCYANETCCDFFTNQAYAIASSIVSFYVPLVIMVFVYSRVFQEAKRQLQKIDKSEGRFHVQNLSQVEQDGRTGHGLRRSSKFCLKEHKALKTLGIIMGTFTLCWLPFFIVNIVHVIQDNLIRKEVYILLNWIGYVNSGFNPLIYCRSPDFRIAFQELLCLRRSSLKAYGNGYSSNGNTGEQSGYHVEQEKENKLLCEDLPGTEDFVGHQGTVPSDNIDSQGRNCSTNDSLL
In short: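 Assay format: CHO-ADRB2 cells, 18-20hr seeding at 37C/5% CO2, then compound plus 1nM isoproterenol agonist mix for 0.5hr RT. Homogeneous time-resolved fluorescence cAMP detection after 1hr, expressed as 665/615 nm ratio.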

[16] = molecular target: Beta-2 adrenergic receptor (Homo sapiens) (UniProt P07550); experiment: Adrenergic beta2 receptor (ADRB2) small molecule agonists, cell-based qHTS assay (AID 1963593);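 further: CHO cells stably overexpressing human ADRB2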
In short: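 CHO cells stably over-expressing ADRB2 were plated overnight at 37C, then dosed with compounds plus a stimulation mix containing 100uM IBMX and 25uM Ro-20-1724 for 0.5hr at room temperature. cAMP was measured by HTRF competition, 1hr.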

[17] = molecular target: D(2) dopamine receptor (Homo sapiens) (UniProt P14416); experiment: Dopamine D2 receptor (DRD2) small molecule agonists, cell-based qHTS assay (AID 1963594); further: nearly all actives have a fitted effect of over 35% in size
Sequence of D(2) dopamine receptor (Homo sapiens) (P14416 whole entry, looked up): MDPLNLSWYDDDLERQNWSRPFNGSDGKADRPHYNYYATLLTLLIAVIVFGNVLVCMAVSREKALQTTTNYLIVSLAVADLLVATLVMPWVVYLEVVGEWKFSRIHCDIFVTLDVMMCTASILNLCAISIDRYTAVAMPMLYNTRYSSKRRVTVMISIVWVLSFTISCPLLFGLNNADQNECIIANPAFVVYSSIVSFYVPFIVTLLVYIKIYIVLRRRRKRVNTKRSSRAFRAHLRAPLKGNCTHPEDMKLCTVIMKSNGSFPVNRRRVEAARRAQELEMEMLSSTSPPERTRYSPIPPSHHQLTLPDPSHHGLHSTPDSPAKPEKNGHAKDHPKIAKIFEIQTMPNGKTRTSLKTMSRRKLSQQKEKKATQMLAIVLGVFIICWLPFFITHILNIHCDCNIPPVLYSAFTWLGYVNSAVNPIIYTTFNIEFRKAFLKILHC
In short: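 HEK293 cells stably expressing human DRD2, pre-treated with PDE inhibitor Ro20-1724 (0.1 mM final) and compound 10 min at room temperature, then stimulated with NKH477 (200nM […]) for 30 min. cAMP read by HTRF (665/620 nm).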

[18] = molecular target: D(2) dopamine receptor (Homo sapiens) (UniProt P14416); experiment: Dopamine D2 receptor (DRD2) small molecule antagonists, cell-based qHTS assay (AID 1963595; active means well fitted inhibition curve with a large enough effect in the signal ratio in the repeat runs, with a control signal flat; the % refers to the signal ratio)
In short: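 Antagonism was scored as restored cAMP in HEK293-DRD2 cells. These cells were stimulated with 200 nM NKH477 and 12 nM quinpirole for 30 min at room temperature, in the presence of 0.1 mM Ro20-1724.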

[19] = molecular target: 5-hydroxytryptamine receptor 2A (Homo sapiens) (UniProt P28223); experiment: 5-hydroxytryptamine receptor 2A (HTR2A) small molecule agonists, cell-based qHTS assay (AID 1963587); further: nearly all actives have a fitted effect of over 30% in size; further: potency means the concentration at half of the fitted maximal effect
In short: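 CHO cells stably expressing human HTR2A, plated 18 h, loaded with calcium dye 1 h at 37 C. Agonist mode: compounds added and intracellular calcium fluorescence recorded kinetically for 2 min at 1 sec intervals.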

[20] = Nuclear factor erythroid 2-related factor 2/antioxidant responsive element (Nrf2/ARE) small molecule agonists: qHTS cell viability counter screen in human keratinocytes (AID 1919968; active means well fitted curve in the direction sought with a large enough effect in the repeat runs; an effect the other way counts as inactive or inconclusive; further: nearly all actives have a fitted effect of over 55% in size)
In short: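 Parallel cytotoxicity read: KeratinoSens HaCaT cells, compound treatment 23 h, viability by CellTiter-Fluor fluorescence 1 h post-reagent.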

SMILES	Potency [1]	Potency [2]	Potency [3]	Potency [4]	Potency [5]	Potency [6]	Potency [7]	Potency [8]	Potency [9]	Potency [10]	Potency [11]	Potency [12]	Potency [13]	Potency [14]	Potency [15]	Potency [16]	Potency [17]	Potency [18]	Potency [19]	Potency [20]
C=CC(=C)CCC=C(C)C	inactive	inactive	inactive	inactive	inactive	inactive	inactive	inactive	inactive	inactive	inactive	inactive	inactive	inactive	inactive	inactive	inactive	inactive		
COc1cc([N+](=O)[O-])ccc1N	inactive	inactive	inactive	inactive	inactive	inactive	inactive	inactive		inactive	inactive	inactive	inactive	inactive	inactive	inactive	inactive		inactive	
Cc1ccc(O)c(N)c1	inactive	inactive	inactive	inactive	inactive	inactive	inactive	inactive	inactive	inactive	inactive	inactive	inactive	inactive	inactive	inactive	inactive	inactive	inactive	
CCCCN(CCCC)CC(O)c1cc(Cl)cc2c1-c1ccc(Cl)cc1/C2=C/c1ccc(Cl)cc1 (stereo unspecified)	inactive	inactive	inactive	inactive	inactive	inactive	inactive	inactive	inactive	inactive	inactive	inactive					inactive	inactive	inactive	
CNCCCC1c2ccccc2C=Cc2ccccc21	inactive	inactive	inactive	inactive	inactive	inactive	inactive	inactive	inactive	7.29 µM (active)		inactive	inactive	inactive			inactive		inactive	
C1=CC2C3C=CC(C3)C2C1 (stereo unspecified)			inactive		inactive				inactive		inactive		inactive	inactive	inactive				54 µM (active)	inactive
CCC(=O)OCCc1ccccc1	inactive	inactive	inactive	inactive	inactive	inactive	inactive	inactive	inactive	inactive	inactive	inactive	inactive		inactive			inactive	inactive	
O=S(=O)(O)c1cc(S(=O)(=O)O)c2c(N=Nc3ccccc3)c(O)ccc2c1	inactive	inactive	inactive	inactive	inactive	inactive	inactive	inactive	inactive	inactive	inactive	inactive	inactive	inactive		inactive				
C=Cc1ccc(S(=O)(=O)O)cc1	inactive	inactive	inactive	inactive	inactive	inactive	inactive	inactive	inactive	inactive	inactive	inactive	inactive		inactive		inactive	inactive	inactive	
